Data from PubChem BioAssay (NCATS).
Results filed as inconclusive are left out. Activity calls are given as the source filed them. Calls follow the shape of the dose curve; as a rule, active = well fitted cell-killing curve with a large enough effect; inconclusive = small, poorly fitted or top-dose-only effect, or effect the other way; inactive = flat fitted curve, though single readings scatter. Where a SMILES comes first, the peptide text is derived from it.

How the values were obtained:
Experiment in all cases: Primary qHTS to identify gynecologic anti-cancer compounds using libraries of approved drugs and bioactive compounds (AID 1345084); also: nearly all actives have a fitted effect of over 55% in size
C33A = conditions: Gynecologic cancer cell panel viability, ATPlite luminescence, 48 h; series mostly up to 57.5 µM
In short: (§1)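 Five-point cytotoxicity, 48 h drug exposure at 37 C, 5% CO2, on cells seeded 16 h beforehand. ATP content read by ATPlite luminescence.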

CAOV3 = conditions: Gynecologic cancer cell panel viability, ATPlite luminescence, 48 h; series mostly up to 57.5 µM
In short: as §1

CASKI = conditions: Gynecologic cancer cell panel viability, ATPlite luminescence, 48 h; series mostly up to 57.5 µM
In short: as §1

Es-2 = conditions: Gynecologic cancer cell panel viability, ATPlite luminescence, 48 h; series mostly up to 57.5 µM
In short: as §1

HeLa = conditions: Gynecologic cancer cell panel viability, ATPlite luminescence, 48 h; series mostly up to 57.5 µM
In short: as §1

Hek293T = conditions: Gynecologic cancer cell panel viability, ATPlite luminescence, 48 h, control line for the selectivity index; series mostly up to 57.5 µM
In short: as §1

JEG-3 = conditions: Gynecologic cancer cell panel viability, ATPlite luminescence, 48 h; series mostly up to 57.5 µM
In short: as §1

OV90 = conditions: Gynecologic cancer cell panel viability, ATPlite luminescence, 48 h; series mostly up to 57.5 µM
In short: as §1

PA-1 = conditions: Gynecologic cancer cell panel viability, ATPlite luminescence, 48 h; series mostly up to 57.5 µM
In short: as §1

SKOV3 = conditions: Gynecologic cancer cell panel viability, ATPlite luminescence, 48 h; series mostly up to 57.5 µM
In short: as §1

Tov-21-G = conditions: Gynecologic cancer cell panel viability, ATPlite luminescence, 48 h; series mostly up to 57.5 µM
In short: as §1

Tov112D = conditions: Gynecologic cancer cell panel viability, ATPlite luminescence, 48 h; series mostly up to 57.5 µM
In short: as §1
% is scaled to controls: 0 for no effect and ±100 for the full control effect.

CC(=O)c1ccc(O[C@@H]2O[C@H](CO[C@@H]3OC[C@@H](O)[C@H](O)[C@H]3O)[C@@H](O)[C@H](O)[C@H]2O)cc1
inactive: Potency (C33A) | Potency (CAOV3) | outcome (CASKI) | Potency (Es-2) | Potency (HeLa) | Potency (Hek293T) | Potency (JEG-3) | Potency (OV90) | Potency (PA-1) | Potency (SKOV3) | Potency (Tov-21-G) | Potency (Tov112D)

C=C1CC/C=C(/CO)C(=O)C[C@@H]2[C@@H]1C[C@@]2(C)COC(C)=O
inactive: Potency (C33A) | Potency (CAOV3) | outcome (CASKI) | Potency (Es-2) | Potency (HeLa) | Potency (Hek293T) | Potency (JEG-3) | Potency (OV90) | Potency (PA-1) | Potency (SKOV3) | Potency (Tov-21-G) | Potency (Tov112D)

CC1(C)CC2C(O)C3=C(CC(C)(O)C2C1)C(=O)OC3 (stereo not drawn)
inactive: Potency (C33A) | Potency (CAOV3) | outcome (CASKI) | Potency (Es-2) | Potency (HeLa) | Potency (Hek293T) | Potency (JEG-3) | Potency (OV90) | Potency (PA-1) | Potency (SKOV3) | Potency (Tov-21-G) | Potency (Tov112D)

C/C=C(\C)C(=O)O[C@H]1C=CC(=O)O[C@H]1/C=C/[C@H](O)[C@@H](C)O
inactive: Potency (C33A) | Potency (CAOV3) | outcome (CASKI) | Potency (Es-2) | Potency (HeLa) | Potency (Hek293T) | Potency (JEG-3) | Potency (OV90) | Potency (PA-1) | Potency (SKOV3) | Potency (Tov-21-G) | Potency (Tov112D)

Cc1cn(-c2cc(NC(=O)c3ccc(C)c(Nc4nccc(-c5cnccn5)n4)c3)cc(C(F)(F)F)c2)cn1
inactive: Potency (C33A) | Potency (CAOV3) | outcome (CASKI) | Potency (Es-2) | Potency (HeLa) | Potency (Hek293T) | Potency (JEG-3) | Potency (OV90) | Potency (PA-1) | Potency (SKOV3) | Potency (Tov-21-G) | Potency (Tov112D)

C[C@@H]1C[C@@H](O)[C@@]2(CO)C(CO)=CCC[C@@H]2[C@@]12C[C@@H](c1ccoc1)OC2=O
inactive: Potency (C33A) | Potency (CAOV3) | outcome (CASKI) | Potency (Es-2) | Potency (HeLa) | Potency (Hek293T) | Potency (JEG-3) | Potency (OV90) | Potency (PA-1) | Potency (SKOV3) | Potency (Tov-21-G) | Potency (Tov112D)

C=C1CC[C@@]2(OC1)O[C@H]1CC3[C@@H]4CC=C5C[C@H](O[C@H]6OC[C@@H](O)C(O)[C@@H]6O[C@@H]6O[C@@H](C)[C@H](O)[C@@H](O[C@@H]7O[C@H](CO)[C@@H](O)[C@H](O)[C@H]7O)[C@H]6O)C[C@@H](O)[C@]5(C)C4CC[C@]3(C)[C@H]1[C@@H]2C (stereo partly drawn)
inactive: activity change, negative = cytotoxicity (C33A) 2.1% [at 11.6 µM] | activity change, negative = cytotoxicity (CAOV3) -11% [at 11.6 µM] | activity change, negative = cytotoxicity (CASKI) -7.31% [at 11.6 µM] | activity change, negative = cytotoxicity (Es-2) -3.81% [at 11.6 µM] | activity change, negative = cytotoxicity (HeLa) 12.1% [at 11.6 µM] | activity change, negative = cytotoxicity (Hek293T) 9.36% [at 11.6 µM] | activity change, negative = cytotoxicity (JEG-3) -8.07% [at 11.6 µM] | activity change, negative = cytotoxicity (OV90) 6.02% [at 11.6 µM] | activity change, negative = cytotoxicity (PA-1) 3.82% [at 11.6 µM] | activity change, negative = cytotoxicity (SKOV3) 0.203% [at 11.6 µM] | activity change, negative = cytotoxicity (Tov-21-G) 7.35% [at 11.6 µM] | activity change, negative = cytotoxicity (Tov112D) 1.29% [at 11.6 µM]

C=C1CCC2C(C)(C)CCC[C@]2(C)[C@H]1CC/C(C)=C/C(=O)O (stereo partly drawn)
inactive: Potency (C33A) | Potency (CAOV3) | outcome (CASKI) | Potency (Es-2) | Potency (HeLa) | Potency (Hek293T) | Potency (JEG-3) | Potency (OV90) | Potency (PA-1) | Potency (SKOV3) | Potency (Tov-21-G) | Potency (Tov112D)

Cc1c(F)cc(C(=O)NC2CC2)cc1-c1ccc(C(=O)NCC(C)(C)C)cn1
inactive: Potency (C33A) | Potency (CAOV3) | outcome (CASKI) | Potency (Es-2) | Potency (HeLa) | Potency (Hek293T) | Potency (JEG-3) | Potency (OV90) | Potency (PA-1) | Potency (SKOV3) | Potency (Tov-21-G) | Potency (Tov112D)

C[C@H]1[C@H](C)CC[C@]2(C(=O)O)CC[C@]3(C)C(=CCC4[C@@]5(C)C[C@@H](O)[C@H](O)C(C)(C)C5CC[C@]43C)[C@H]12 (stereo partly drawn)
inactive: Potency (C33A) | Potency (CAOV3) | outcome (CASKI) | Potency (Es-2) | Potency (HeLa) | Potency (Hek293T) | Potency (JEG-3) | Potency (OV90) | Potency (PA-1) | Potency (SKOV3) | Potency (Tov-21-G) | Potency (Tov112D)

CC(C)C1NC(=O)CNC(=O)C2CCCN2C(=O)C(Cc2c[nH]c3ccccc23)NC(=O)CNC(=O)C(Cc2ccc(O)cc2)NC(=O)CNC1=O (stereo not drawn) (cyclo(GVGYGWP); configuration not given here)
inactive: Potency (C33A) | Potency (CAOV3) | outcome (CASKI) | Potency (Es-2) | Potency (HeLa) | Potency (Hek293T) | Potency (JEG-3) | Potency (OV90) | Potency (PA-1) | Potency (SKOV3) | Potency (Tov-21-G) | Potency (Tov112D)

COc1ccc(CC(=O)NCc2ccccc2-c2ccccc2C(=O)NCCc2cccnc2)cc1
inactive: Potency (C33A) | Potency (CAOV3) | outcome (CASKI) | Potency (Es-2) | Potency (HeLa) | Potency (Hek293T) | Potency (JEG-3) | Potency (OV90) | Potency (PA-1) | Potency (SKOV3) | Potency (Tov-21-G) | Potency (Tov112D)

CC1(C)C2CC[C@@]34CC(CC[C@H]3[C@]2(C)CC[C@@H]1O[C@@H]1O[C@H](CO)[C@@H](O)[C@H](O)[C@H]1O)[C@](C)(O)C4 (stereo partly drawn)
inactive: Potency (C33A) | Potency (CAOV3) | outcome (CASKI) | Potency (Es-2) | Potency (HeLa) | Potency (Hek293T) | Potency (JEG-3) | Potency (OV90) | Potency (PA-1) | Potency (SKOV3) | Potency (Tov-21-G) | Potency (Tov112D)

O=C(/C=C/c1ccc(O)c(O)c1)O[C@@H]1[C@@H](O)[C@H](OC2CCCCC2O)O[C@H](CO)[C@H]1O (stereo partly drawn)
inactive: Potency (C33A) | Potency (CAOV3) | outcome (CASKI) | Potency (Es-2) | Potency (HeLa) | Potency (Hek293T) | Potency (JEG-3) | Potency (OV90) | Potency (PA-1) | Potency (SKOV3) | Potency (Tov-21-G) | Potency (Tov112D)
